Source: PubChem BioAssay (Tox21)
Activity calls are given as the source filed them. Unless noted, calls follow the shape of the dose curve; as a rule, active = well fitted curve in the direction sought with a large enough effect in the repeat runs; inconclusive = weak or mixed curves; inactive = no such curve, though single readings can be large; an effect the other way counts as inactive or inconclusive.

Key:
[1] = qHTS assay for small molecule agonists of the p53 signaling pathway (AID 651631; calls by dose curve; also: nearly all actives have a fitted effect of over 15% in size; also: potency is read from the fitted curve at half-maximal effect)
Summary of the method: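 Fluorescence intensity from cleaved LiveBLAzer B/G substrate (2 h, room temperature) served as the signal. Beforehand, HCT-116 reporter cells bearing p53 response elements were treated 16 h at 37 °C with DMSO-dissolved compounds.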

[2] = qHTS assay for small molecules that induce genotoxicity in human embryonic kidney cells expressing luciferase-tagged ATAD5 (AID 651632); also: nearly all actives have a fitted effect of over 15% in size; also: potency is read from the fitted curve at half-maximal effect
Summary of the method: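 Genotoxicity read-out via ATAD5-luciferase: HEK293T cells, 16 hr compound incubation at 37C, Amplite detection.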

[3] = qHTS assay for small molecule agonists of the p53 signaling pathway - cell viability (AID 651633; calls by dose curve; also: nearly all actives have a fitted effect of over 30% in size; also: potency is read from the fitted curve at half-maximal effect)
Summary of the method: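 Viability counter-read: CellTiter-Glo luminescence (30 min, room temperature) in the same p53RE-bla plates. These plates had been exposed to compounds for 16 h at 37 C.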

[4] = qHTS assay for small molecule disruptors of the mitochondrial membrane potential - cell viability (AID 720634; calls by dose curve;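 also: human HepG2 liver cancer cells; nearly all actives have a fitted effect of over 20% in size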)
Summary of the method: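 Human hepatoma HepG2 cells were treated for 1 hr with test chemicals, then given m-MPI dye and CellTiter-Glo. Cell viability reflects luminescence proportional to cellular ATP.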

[5] = qHTS assay for small molecule disruptors of the mitochondrial membrane potential (AID 720635); also: potency is read from the fitted curve at half-maximal effect
Summary of the method: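 Mitochondrial membrane potential tracked with Mito-MPS dye, red aggregates (ex 540/em 590 nm) against green monomers (ex 490/em 535 nm). Compound treatment 1 hr at 37C, dye 30 min in HepG2.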

[6] = qHTS assay to test for compound auto fluorescence at 535 nm (green) in HepG2 cells (AID 720675)
[7] = qHTS assay to test for compound auto fluorescence at 460 nm (blue) in HEK293 cells (AID 720678)
Summary of the method: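 Intrinsic compound fluorescence is recorded in live HEK293 cultures after overnight incubation at 37C, 5% CO2, using excitation 405 nm and emission 460 nm. Values are referenced to triamterene.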

[8] = qHTS assay to test for compound auto fluorescence at 590 nm (red) in HEK293 cells (AID 720679)
Summary of the method: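 Red autofluorescence, HEK293 cells: 2,000 cells/well; attach 4-5 hr 37C; add 23 nL cpd or DMSO; incubate o/n 37C 5% CO2; read Ex540/Em590; Rose Bengal sodium reference.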

[9] = qHTS assay to test for compound auto fluorescence at 535 nm (green) in HEK293 cells (AID 720680)
[10] = qHTS assay to test for compound auto fluorescence at 460 nm (blue) in HEK293 cell free culture (AID 720681)
Summary of the method: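 Blue fluorescence (Ex 405/Em 460 nm, triamterene-equivalent) was read immediately after pin transfer of compound or DMSO into medium (DMEM, 10% FBS) without cells.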

[11] = qHTS assay to test for compound auto fluorescence at 535 nm (green) in HEK293 cell free culture (AID 720682)
Summary of the method: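 Intrinsic compound fluorescence is measured in culture medium containing 10% FBS, with excitation at 485 nm and detection at 535 nm, referenced to fluorescein.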

[12] = qHTS assay to test for compound auto fluorescence at 590 nm (red) in HEK293 cell free culture (AID 720683)
Summary of the method: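 Red-channel autofluorescence of compounds in culture medium (DMEM, 10% FBS), no cells, measured at 540/590 nm. Rose Bengal sodium is the reference fluorophore for equivalence.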

[13] = qHTS assay to test for compound auto fluorescence at 590 nm (red) in HepG2 cell free culture (AID 720684)
Summary of the method: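 Plate contents were MEM with 10% FBS plus test compound or DMSO, no cells. Fluorescence was recorded with 540 nm excitation and 590 nm emission.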

[14] = qHTS assay to test for compound auto fluorescence at 460 nm (blue) in HepG2 cell free culture (AID 720685)
Summary of the method: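 Compound (23 nL) or DMSO pinned into cell-free MEM with 10% FBS; blue fluorescence read at 405/460 nm excitation/emission, expressed as auto-fluorescence equivalency to triamterene.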

[15] = qHTS assay to test for compound auto fluorescence at 535 nm (green) in HepG2 cell free culture (AID 720686)
[16] = qHTS assay to test for compound auto fluorescence at 460 nm (blue) in HepG2 cells (AID 720687)
Summary of the method: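 Blue-channel autofluorescence (Ex/Em 405/460 nm, triamterene-equivalent) was measured after 1 hr compound exposure at 37 C, 5% CO2. Cells were HepG2, plated overnight at 37 C in MEM plus 10% FBS.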

[17] = biological target: Glucocorticoid receptor (Homo sapiens) (UniProt P04150); assay: qHTS assay to identify small molecule antagonists of the glucocorticoid receptor (GR) signaling pathway (AID 720692; active = well fitted inhibition curve with a large enough effect in the signal ratio in the repeat runs, not every such curve was filed as active; inconclusive = weak or mixed curves, or effect the other way; inactive = no such curve, though single readings can be large or run the other way; the % refers to the signal ratio; also: potency is read from the fitted curve at half-maximal effect)
Glucocorticoid receptor (Homo sapiens), sequence (P04150 whole entry, looked up): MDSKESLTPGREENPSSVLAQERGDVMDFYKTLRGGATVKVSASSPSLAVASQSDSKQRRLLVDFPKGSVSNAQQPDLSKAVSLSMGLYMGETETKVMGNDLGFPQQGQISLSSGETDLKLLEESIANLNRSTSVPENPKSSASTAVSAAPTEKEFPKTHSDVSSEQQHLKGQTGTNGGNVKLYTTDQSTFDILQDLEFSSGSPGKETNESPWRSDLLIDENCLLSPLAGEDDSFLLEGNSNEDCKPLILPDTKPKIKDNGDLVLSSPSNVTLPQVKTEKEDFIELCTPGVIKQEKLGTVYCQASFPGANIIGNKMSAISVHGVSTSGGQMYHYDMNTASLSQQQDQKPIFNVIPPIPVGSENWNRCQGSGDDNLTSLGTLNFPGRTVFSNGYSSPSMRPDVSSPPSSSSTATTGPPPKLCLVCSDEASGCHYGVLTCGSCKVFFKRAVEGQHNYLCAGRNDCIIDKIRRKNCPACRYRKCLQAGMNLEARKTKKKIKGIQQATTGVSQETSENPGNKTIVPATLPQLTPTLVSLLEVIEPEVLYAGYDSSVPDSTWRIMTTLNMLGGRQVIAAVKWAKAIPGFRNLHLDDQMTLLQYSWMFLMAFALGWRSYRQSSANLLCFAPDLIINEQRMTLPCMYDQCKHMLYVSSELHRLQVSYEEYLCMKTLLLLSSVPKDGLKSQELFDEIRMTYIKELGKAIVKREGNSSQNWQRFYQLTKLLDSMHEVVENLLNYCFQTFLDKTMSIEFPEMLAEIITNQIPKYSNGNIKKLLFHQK
Summary of the method: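 Fluorescence from cleaved LiveBLAzer B/G FRET substrate reports GRE-driven beta-lactamase in HeLa cells; compounds are tested against 5 nM dexamethasone (final) over 18 h at 37 C, substrate incubation 2 h at room temperature.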

[18] = qHTS assay to test for compound auto fluorescence at 590 nm (red) in HepG2 cells (AID 720674)
Summary of the method: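 We screened compounds on adherent HepG2 cells, incubating them for an hour at 37 C in 5% CO2 before reading emission at 590 nm under 540 nm excitation; values reflect equivalence to Rose Bengal sodium fluorescence.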

[19] = qHTS assay for small molecules that induce genotoxicity in human embryonic kidney cells expressing luciferase-tagged ATAD5 - cell viability (AID 651634; calls by dose curve; also: nearly all actives have a fitted effect of over 25% in size)
Summary of the method: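 Live-cell protease activity (CellTiter-Fluor, fluorescence) indicates viability. HEK293T cells with luciferase-tagged ATAD5; 15.5 hr compound treatment at 37C.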

[20] = biological target: Glucocorticoid receptor (Homo sapiens) (UniProt P04150); assay: qHTS assay to identify small molecule agonists of the glucocorticoid receptor (GR) signaling pathway (AID 720691; active = well fitted activation curve with a large enough effect in the signal ratio in the repeat runs, not every such curve was filed as active; inconclusive = weak or mixed curves, or effect the other way; inactive = no such curve, though single readings can be large or run the other way; the % refers to the signal ratio; also: potency is read from the fitted curve at half-maximal effect); details: GR-bla HeLa, beta-lactamase reporter ratio, 18 h; activation: at 62.4 µM (top of the series)
Summary of the method: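 Beta-lactamase reporter activity, read as fluorescence intensity, was measured in GR-bla HeLa cells exposed to compounds for 18 h at 37 C and then loaded with LiveBLAzer B/G FRET substrate for 2 h at room temperature.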
% is scaled to controls: 0 for no effect and ±100 for the full control effect.

C#C[C@]1(OC(C)=O)CC[C@H]2[C@@H]3CCC4=CC(=O)CC[C@@H]4[C@H]3CC[C@@]21C
active: Potency [17] 2.13 µM
inactive: Potency [1] | Potency [2] | Potency [3] | Potency [4] | Potency [5] | Potency [6] | Potency [7] | Potency [8] | Potency [9] | Potency [10] | Potency [11] | Potency [12] | Potency [13] | outcome [14] | Potency [15] | outcome [16]

CO[C@H]1C=CO[C@@]2(C)Oc3c(C)c(O)c4c(O)c(c5c(nc6cc(C)ccn65)c4c3C2=O)NC(=O)/C(C)=C\C=C[C@H](C)[C@H](O)[C@@H](C)[C@@H](O)[C@@H](C)[C@H](OC(C)=O)[C@@H]1C
inactive: Potency [1] | Potency [2] | Potency [3] | Potency [4] | Potency [18] | Potency [6] | Potency [7] | Potency [8] | Potency [9] | Potency [10] | Potency [11] | Potency [12] | Potency [13] | outcome [14] | Potency [15] | outcome [16]

COc1cc(C)c(/C=C/C(C)=C/C=C/C(C)=C/C(=O)O)c(C)c1C
inactive: Potency [2] | Potency [19] | Potency [4] | Potency [5] | Potency [18] | Potency [6] | Potency [7] | Potency [8] | Potency [9] | Potency [10] | Potency [11] | Potency [12] | Potency [13] | outcome [14] | Potency [15] | outcome [16] | Potency [20]
active: Potency [1] 29.8 µM

CC[C@@]1(O)C(=O)OCc2c1cc1n(c2=O)Cc2cc3c([N+](=O)[O-])cccc3nc2-1
inactive: Potency [2] | Potency [4] | Potency [18] | Potency [6] | Potency [8] | Potency [9] | Potency [10] | Potency [11] | Potency [12] | Potency [13] | outcome [14] | Potency [15] | outcome [16]
active: Potency [1] 0.473 µM | Potency [3] 0.473 µM | activation [20] 5.3% [inconclusive]

O=[N+]([O-])c1ccc(Oc2ccc(N=C=S)cc2)cc1
inactive: Potency [2] | Potency [3] | Potency [19] | Potency [18] | Potency [6] | Potency [7] | Potency [8] | Potency [9] | Potency [10] | Potency [11] | Potency [12] | Potency [13] | Potency [15] | outcome [16]
active: Potency [1] 13.3 µM | Potency [5] 5.96 µM

CC1(S(=O)(=O)O)CC(=O)c2ccccc2C1=O (stereo not drawn)
inactive: Potency [2] | Potency [4] | Potency [18] | Potency [6] | Potency [8] | Potency [10] | Potency [11] | Potency [12] | Potency [13] | outcome [14] | Potency [15] | outcome [16]
active: Potency [1] 21.1 µM | Potency [3] 26.6 µM

O=C(O)c1cc2ccccc2c(Cc2c(O)c(C(=O)O)cc3ccccc23)c1O
inactive: Potency [1] | Potency [2] | Potency [19] | Potency [4] | Potency [18] | Potency [6] | Potency [7] | Potency [8] | Potency [9] | Potency [10] | Potency [11] | Potency [13] | outcome [14] | Potency [15] | Potency [20] | Potency [17]

CNCC(O)c1ccc(OC(=O)C(C)(C)C)c(OC(=O)C(C)(C)C)c1 (stereo not drawn)
inactive: Potency [1] | Potency [2] | Potency [3] | Potency [19] | Potency [4] | Potency [6] | Potency [7] | Potency [8] | Potency [9] | Potency [10] | Potency [11] | Potency [12] | Potency [13] | outcome [14] | Potency [15] | outcome [16] | Potency [20] | Potency [17]

CCC(=O)O[C@H]1CC[C@H]2[C@@H]3CCc4cc(O)ccc4[C@H]3CC[C@]12C
inactive: Potency [2] | Potency [19] | Potency [18] | Potency [6] | Potency [7] | Potency [8] | Potency [9] | Potency [10] | Potency [11] | Potency [12] | Potency [13] | outcome [14] | Potency [15] | outcome [16]
active: Potency [1] 33.5 µM | Potency [5] 11.9 µM

CC[C@H]1OC(=O)[C@H](C)[C@@H](O[C@H]2C[C@@](C)(OC)[C@@H](O)[C@H](C)O2)[C@H](C)[C@@H](O[C@@H]2O[C@H](C)C[C@H](N(C)C)[C@H]2O)[C@](C)(O)C[C@@H](C)[C@@H]2N[C@@H](COCCOC)O[C@@H]([C@H]2C)[C@]1(C)O
inactive: Potency [1] | Potency [2] | Potency [3] | Potency [19] | Potency [6] | Potency [8] | Potency [9] | Potency [10] | Potency [11] | Potency [12] | Potency [13] | Potency [15] | outcome [16]

CO/N=C(\C(=O)N[C@@H]1C(=O)N2C(C(=O)O)=C(CSC(=O)c3ccco3)CS[C@H]12)c1csc(N)n1
inactive: Potency [1] | Potency [2] | Potency [3] | Potency [19] | Potency [4] | Potency [6] | Potency [7] | Potency [9] | Potency [10] | Potency [11] | Potency [12] | Potency [13] | outcome [14] | Potency [15] | outcome [16] | Potency [20] | Potency [17]

CCCCC(=O)OCC(=O)[C@]1(O)Cc2c(O)c3c(c(O)c2[C@@H](O[C@H]2C[C@H](NC(=O)C(F)(F)F)[C@H](O)[C@H](C)O2)C1)C(=O)c1c(OC)cccc1C3=O
inactive: Potency [4] | Potency [18] | Potency [6] | Potency [7] | Potency [8] | Potency [9] | Potency [10] | Potency [11] | Potency [12] | Potency [13] | outcome [14] | Potency [15] | outcome [16]
active: Potency [1] 4.22 µM | Potency [2] 3.35 µM | Potency [5] 1.19 µM | Potency [20] 7.56 µM

Cc1ncc(COP(=O)(O)O)c(CN)c1O
inactive: Potency [1] | Potency [2] | Potency [3] | Potency [19] | Potency [18] | Potency [6] | Potency [7] | Potency [8] | Potency [9] | Potency [10] | Potency [11] | Potency [12] | Potency [13] | outcome [14] | Potency [15] | outcome [16] | Potency [20] | Potency [17]

O=C1CCC(=O)N1CO
inactive: Potency [1] | Potency [2] | Potency [3] | Potency [19] | Potency [4] | Potency [6] | Potency [7] | Potency [8] | Potency [9] | Potency [10] | Potency [11] | Potency [12] | Potency [13] | outcome [14] | Potency [15] | Potency [20]
